Screening data from PubChem BioAssay.
mHTT-CaM PPI inh = mutant huntingtin-calmodulin interaction inhibitors – biochemical, AlphaScreen, primary screen. P42858. AlphaScreen His-mHTT/GST-CaM binding, luminescence. inhibition, % at 15 µM. 190,000 compounds, 3.6% hits;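 note: 0% = both proteins with DMSO and 100% = one protein alone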
Pf apPOL block = Pf-apPOL inhibitors, biochemical, fluorescence. 210,000 compounds, 0.25% hits. Recombinant Pf-apPOL, molecular beacon fluorescence, 1.5 h. Plasmodium falciparum apicoplast DNA polymerase (apPOL). AID 1794808, 2022. inhibition, % at 10 µM
* marks the source's active call; other numbers are inactive results; . = no result given. The list is not random: actives were taken first. Their share in the collection is about 3.5%. Cut-off read from the data, not from the text of the source: active = inhibition above about 50%; inactive = the rest.

SMILES	mHTT-CaM PPI inh	Pf apPOL block
O=C(Cn1cnc2ccccc2c1=O)NCCOc1ccc(-c2ccccn2)nn1	100*	-6
O=C(NC(NCCc1ccccc1)C(Cl)(Cl)Cl)c1ccco1 (stereo unspecified)	-10	-1
O=C(NCC#CCN1CCc2ccccc2C1)c1cc2ccccc2[nH]1	28	-6
Cc1ccnc(Nc2ccc(N3CCN(C(=O)c4cnccn4)CC3)nn2)c1	90*	-8
Cc1ccccc1CSCc1ccc(C(=O)O)o1	5	-6
COC(=O)c1ccc(Oc2coc3c4c(ccc3c2=O)OCN(CC(C)C)C4)cc1	4	-6
O=C(O)CC(CC(=O)Nc1ccc(C(=O)O)cc1)c1ccccc1 (stereo unspecified)	-5	94*
Cc1cc2c(c(=O)[nH]1)C(=O)O/C2=C\c1cccs1	12	-3
COc1cc(C(=O)Nc2ccc(-c3nc4cc(Cl)ccc4o3)cc2)cc(OC)c1OC	-2	-2
Oc1ccc(-c2[nH]ncc2-c2ccc(F)cc2)c(O)c1	31	17
COc1ccccc1C(NC(C)=O)c1ccc2cccnc2c1O (stereo unspecified)	100*	0
C=CCN1N=C(NC(=O)c2cccc(Br)c2)SC=C1c1ccccc1	55*	-11
O=C1CC(c2ccc3c(c2)OCO3)CC2=C1C(c1ccc3c(c1)OCO3)Nc1ccccc1N2 (stereo unspecified)	27	-2
Cc1cc(NC(=O)CSc2ncc(CO)n2Cc2ccc(Cl)cc2)no1	-7	-8
Cc1ccccc1C(=O)CC(=O)c1ccccc1O	50*	-2
COc1ccc(C2C3=C(CCCC3=O)N=C3c4ccccc4C(=O)C32)cc1OC (stereo unspecified)	36	-3
Cc1onc(-c2ccccc2Cl)c1C(=O)Nc1ccc(F)c([N+](=O)[O-])c1	23	-5
CCOc1ccc(Nc2c([N+](=O)[O-])cc([N+](=O)[O-])c3cccnc23)cc1	29	-6
O=C1C2CC=CCC2C(=O)N1c1ccc(NC2CCCc3ccccc32)c([N+](=O)[O-])c1 (stereo unspecified)	47	-22
CCc1ccc(C2C(C#N)=C(N)N(c3ccc([N+](=O)[O-])cc3)C3=C2C(=O)CC(C)(C)C3)s1 (stereo unspecified)	49	1
Cc1ccc(C)c(NC(=O)c2cc(I)ccc2Cl)c1	-10	-4
O=C1Nc2ccc(Cl)cc2/C1=C/c1ccccc1	65*	0
O=[N+]([O-])c1ccc(C=Nc2ccc(S(=O)(=O)Nc3nccs3)cc2)cc1	62*	1
CC(=O)C(Sc1ccc2nnc(-c3ccc(C)cc3)n2n1)C(C)=O	-5	-3
COc1ccc(NC(=O)CN(c2cccc([N+](=O)[O-])c2)S(C)(=O)=O)cc1Cl	12	65*
SMILES	mHTT-CaM PPI inh	Pf apPOL block
O=C1CCCC2=C1C(c1cc(Br)ccc1O)C1C(=O)c3ccccc3C1=N2 (stereo unspecified)	40	-1
NC(=O)c1cccc2c1NC(C(=O)O)C1CC=CC21 (stereo unspecified)	71*	1
O=[N+]([O-])c1cccc(-c2csc(=Nc3ccccc3)n2-c2ccccc2)c1	.	-10
CC(=O)N1CCC2(CC1)N=C(c1ccc(F)cc1)CC(c1cc(Cl)ccc1O)N2 (stereo unspecified)	3	-4
Cc1ccc(C(=O)Nc2ccc(Br)cc2C)c(Cl)c1	-5	1
CCCCCCCCCn1cnc2c1c(=O)n(C)c(=O)n2C	-13	.
CC(C)(C)CC(=O)NCc1cccnc1-c1ccc(F)cc1	-11	0
Cc1cc2[nH]c(C(=O)Nc3cccc(F)c3)c(CN3CCOCC3)c2s1	8	17
CCOc1ccc(C2C3=C(CCCC3=O)NC3=C2C(=O)c2ccccc23)cc1 (stereo unspecified)	74*	-4
COCCn1cc2c3c(cccc31)CN(C(=O)c1ccc(OC)cc1C)CC2	51*	-3
COc1ccc(CC(=O)N2CC3CC(NC(=O)c4ccccc4)C2C3)cc1Cl (stereo unspecified)	11	0
CCS(=O)(=O)c1ccc(CC(=O)Nc2ccc(F)cc2F)cc1	-8	2
O=C(NCc1cccnc1)c1cc(-c2cccnc2)nc2ccccc12	-17	-9
N#C/C(=C\c1cn[nH]c1-c1ccccc1)S(=O)(=O)c1ccc(Cl)cc1	89*	12
CC(=O)N1CCN(CC(=O)N2N=C(c3ccc(F)cc3)CC2c2ccccc2)CC1 (stereo unspecified)	35	-1
Cc1c(C(=O)NCc2nnc(SCC(=O)NC3CCCC3)o2)cccc1[N+](=O)[O-]	-16	-2
CCc1cccc(Nc2c(-c3nc(C)no3)cnc3nc(C)ccc23)c1	68*	-15
COc1ccc(C=C2Oc3cc(OS(=O)(=O)c4ccccc4)ccc3C2=O)c(OC)c1	-49	-12
COc1ccccc1C1CC(c2ccc(Cl)c(Cl)c2)Nc2nc(N)nn21 (stereo unspecified)	99*	-1
CS(=O)(=O)c1ccc2nc(NC(=O)Cc3ccc(F)cc3)sc2c1	7	0
O=C1CC(c2ccc(Cl)cc2)CC2=C1C(c1cccc([N+](=O)[O-])c1)Nc1ccccc1N2 (stereo unspecified)	62*	-4
O=C(C(c1ccccc1)c1ccccc1)N1CCN(c2ccc([N+](=O)[O-])cc2)CC1	3	-8
COc1ccc(CC(=O)N2CCCC2c2cccc(C)c2)cc1OC (stereo unspecified)	6	-9
CC1(C)CC(=O)C2=C(C1)Nc1ccccc1NC2c1ccc(Cl)c(Cl)c1 (stereo unspecified)	66*	0
CC1(C)Nc2ccccc2-c2c1ssc2=Nc1cccc(Cl)c1	69*	.
C=C(C)CN(CC)C(=O)C1CCN(CC(C)C)CC1	7	-6
CC(=O)CSc1sc2c(O)cc(=O)[nH]c2c1C#N	4	.
